Reference: ChEMBL document CHEMBL1961873, “Compounds: GSK PKIS; Assays: Nanosyn kinase panel” (2012)

Key:
[1] = target: T1, Inhibitor of nuclear factor kappa-B kinase subunit epsilon (Homo sapiens) (UniProt Q14164); settings: at 1 µM;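 note: reported values are averaged percent inhibition figures against human IKKε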
T1 sequence (whole entry): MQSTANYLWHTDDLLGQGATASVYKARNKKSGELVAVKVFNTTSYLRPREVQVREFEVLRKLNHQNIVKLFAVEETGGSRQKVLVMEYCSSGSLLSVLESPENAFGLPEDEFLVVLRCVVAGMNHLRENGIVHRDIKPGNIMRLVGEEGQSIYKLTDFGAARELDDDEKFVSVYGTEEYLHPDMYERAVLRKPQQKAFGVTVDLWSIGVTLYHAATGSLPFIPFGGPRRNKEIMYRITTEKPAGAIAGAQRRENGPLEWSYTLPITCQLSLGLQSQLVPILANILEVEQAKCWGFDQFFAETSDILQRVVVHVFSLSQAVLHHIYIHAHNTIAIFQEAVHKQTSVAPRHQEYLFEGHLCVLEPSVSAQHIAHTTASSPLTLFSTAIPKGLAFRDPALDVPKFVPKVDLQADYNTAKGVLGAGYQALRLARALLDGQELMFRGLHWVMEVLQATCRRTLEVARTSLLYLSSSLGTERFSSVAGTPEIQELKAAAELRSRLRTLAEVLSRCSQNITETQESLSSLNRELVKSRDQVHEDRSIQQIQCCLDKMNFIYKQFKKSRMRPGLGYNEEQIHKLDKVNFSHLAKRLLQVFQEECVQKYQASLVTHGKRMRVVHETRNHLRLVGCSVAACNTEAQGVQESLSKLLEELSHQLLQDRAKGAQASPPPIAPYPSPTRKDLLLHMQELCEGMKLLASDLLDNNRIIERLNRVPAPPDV

[2] = target: T2, Serine/threonine-protein kinase Nek1 (Homo sapiens) (UniProt Q96PY6); settings: at 0.1 µM
T2 sequence (whole entry): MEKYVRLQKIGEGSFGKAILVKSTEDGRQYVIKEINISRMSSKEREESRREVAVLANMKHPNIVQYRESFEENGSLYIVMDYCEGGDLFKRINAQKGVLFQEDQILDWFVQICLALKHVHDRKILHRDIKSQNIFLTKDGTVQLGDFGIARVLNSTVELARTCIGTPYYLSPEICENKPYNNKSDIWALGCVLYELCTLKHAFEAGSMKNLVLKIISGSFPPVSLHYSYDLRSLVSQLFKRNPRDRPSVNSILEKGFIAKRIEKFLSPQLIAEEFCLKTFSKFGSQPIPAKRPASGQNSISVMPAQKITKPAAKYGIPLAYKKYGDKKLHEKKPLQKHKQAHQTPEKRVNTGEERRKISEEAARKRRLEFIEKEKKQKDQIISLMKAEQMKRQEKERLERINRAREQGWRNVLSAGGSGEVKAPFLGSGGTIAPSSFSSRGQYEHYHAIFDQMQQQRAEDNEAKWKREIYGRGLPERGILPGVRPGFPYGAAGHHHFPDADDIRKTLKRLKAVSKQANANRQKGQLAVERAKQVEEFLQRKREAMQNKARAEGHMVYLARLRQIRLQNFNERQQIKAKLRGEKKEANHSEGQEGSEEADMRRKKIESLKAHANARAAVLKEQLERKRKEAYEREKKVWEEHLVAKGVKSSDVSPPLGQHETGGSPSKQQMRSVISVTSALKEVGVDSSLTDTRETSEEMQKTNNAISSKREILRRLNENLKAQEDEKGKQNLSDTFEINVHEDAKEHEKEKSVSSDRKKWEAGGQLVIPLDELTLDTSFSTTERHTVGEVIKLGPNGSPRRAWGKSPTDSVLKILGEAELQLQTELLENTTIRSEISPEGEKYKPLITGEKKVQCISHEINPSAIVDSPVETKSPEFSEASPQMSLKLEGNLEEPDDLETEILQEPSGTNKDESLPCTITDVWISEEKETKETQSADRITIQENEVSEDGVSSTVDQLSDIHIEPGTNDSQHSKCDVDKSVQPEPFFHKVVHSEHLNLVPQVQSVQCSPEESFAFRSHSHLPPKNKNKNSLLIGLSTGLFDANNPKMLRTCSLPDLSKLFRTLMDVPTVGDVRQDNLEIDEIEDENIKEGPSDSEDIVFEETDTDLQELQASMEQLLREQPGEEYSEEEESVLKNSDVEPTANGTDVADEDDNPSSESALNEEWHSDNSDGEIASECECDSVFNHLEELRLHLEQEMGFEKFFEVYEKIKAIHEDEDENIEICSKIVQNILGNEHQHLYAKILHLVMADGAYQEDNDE

[3] = target: T2, Serine/threonine-protein kinase Nek1 (Homo sapiens); settings: at 1 µM
[4] = target: T3, Serine/threonine-protein kinase Nek2 (Homo sapiens) (UniProt P51955); settings: at 0.1 µM
T3 sequence (whole entry): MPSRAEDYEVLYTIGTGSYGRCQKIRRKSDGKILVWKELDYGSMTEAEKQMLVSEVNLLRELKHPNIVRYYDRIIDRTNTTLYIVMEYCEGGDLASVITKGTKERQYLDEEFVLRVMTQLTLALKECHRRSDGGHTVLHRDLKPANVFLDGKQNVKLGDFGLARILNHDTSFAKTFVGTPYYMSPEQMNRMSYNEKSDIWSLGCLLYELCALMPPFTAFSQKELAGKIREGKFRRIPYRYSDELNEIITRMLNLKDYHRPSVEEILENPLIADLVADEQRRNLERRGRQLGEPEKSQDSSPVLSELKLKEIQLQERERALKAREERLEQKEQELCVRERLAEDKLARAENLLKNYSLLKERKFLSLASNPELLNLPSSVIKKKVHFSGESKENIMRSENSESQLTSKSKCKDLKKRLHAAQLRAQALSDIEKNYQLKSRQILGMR

[5] = target: T3, Serine/threonine-protein kinase Nek2 (Homo sapiens); settings: at 1 µM
[6] = target: Serine/threonine-protein kinase Nek6 (Homo sapiens) (UniProt Q9HC98); settings: at 0.1 µM
Sequence of Serine/threonine-protein kinase Nek6 (Homo sapiens) (Q9HC98 whole entry): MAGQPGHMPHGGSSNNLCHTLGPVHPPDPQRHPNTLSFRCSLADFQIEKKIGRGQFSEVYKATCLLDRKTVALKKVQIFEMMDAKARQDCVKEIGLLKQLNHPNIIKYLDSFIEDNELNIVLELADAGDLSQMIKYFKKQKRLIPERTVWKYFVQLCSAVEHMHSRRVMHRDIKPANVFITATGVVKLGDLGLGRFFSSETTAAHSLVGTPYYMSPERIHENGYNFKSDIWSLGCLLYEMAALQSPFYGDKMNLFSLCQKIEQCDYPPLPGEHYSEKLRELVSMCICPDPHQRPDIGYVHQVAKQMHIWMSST

[7] = target: Serine/threonine-protein kinase Nek6 (Homo sapiens) (UniProt Q9HC98); settings: at 1 µM
[8] = target: Serine/threonine-protein kinase Nek7 (Homo sapiens) (UniProt Q8TDX7); settings: at 0.1 µM
Sequence of Serine/threonine-protein kinase Nek7 (Homo sapiens) (Q8TDX7 whole entry, looked up): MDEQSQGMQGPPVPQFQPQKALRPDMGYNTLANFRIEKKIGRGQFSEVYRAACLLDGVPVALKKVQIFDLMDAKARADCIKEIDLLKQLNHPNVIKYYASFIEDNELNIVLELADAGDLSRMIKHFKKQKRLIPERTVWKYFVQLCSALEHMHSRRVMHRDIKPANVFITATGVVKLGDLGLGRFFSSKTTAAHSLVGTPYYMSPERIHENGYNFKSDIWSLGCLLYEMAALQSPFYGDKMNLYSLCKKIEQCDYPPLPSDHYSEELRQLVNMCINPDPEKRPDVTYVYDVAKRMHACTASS

[9] = target: Serine/threonine-protein kinase Nek7 (Homo sapiens) (UniProt Q8TDX7); settings: at 1 µM
[10] = target: T4, Serine/threonine-protein kinase Nek9 (Homo sapiens) (UniProt Q8TD19); settings: at 0.1 µM
T4 sequence (whole entry): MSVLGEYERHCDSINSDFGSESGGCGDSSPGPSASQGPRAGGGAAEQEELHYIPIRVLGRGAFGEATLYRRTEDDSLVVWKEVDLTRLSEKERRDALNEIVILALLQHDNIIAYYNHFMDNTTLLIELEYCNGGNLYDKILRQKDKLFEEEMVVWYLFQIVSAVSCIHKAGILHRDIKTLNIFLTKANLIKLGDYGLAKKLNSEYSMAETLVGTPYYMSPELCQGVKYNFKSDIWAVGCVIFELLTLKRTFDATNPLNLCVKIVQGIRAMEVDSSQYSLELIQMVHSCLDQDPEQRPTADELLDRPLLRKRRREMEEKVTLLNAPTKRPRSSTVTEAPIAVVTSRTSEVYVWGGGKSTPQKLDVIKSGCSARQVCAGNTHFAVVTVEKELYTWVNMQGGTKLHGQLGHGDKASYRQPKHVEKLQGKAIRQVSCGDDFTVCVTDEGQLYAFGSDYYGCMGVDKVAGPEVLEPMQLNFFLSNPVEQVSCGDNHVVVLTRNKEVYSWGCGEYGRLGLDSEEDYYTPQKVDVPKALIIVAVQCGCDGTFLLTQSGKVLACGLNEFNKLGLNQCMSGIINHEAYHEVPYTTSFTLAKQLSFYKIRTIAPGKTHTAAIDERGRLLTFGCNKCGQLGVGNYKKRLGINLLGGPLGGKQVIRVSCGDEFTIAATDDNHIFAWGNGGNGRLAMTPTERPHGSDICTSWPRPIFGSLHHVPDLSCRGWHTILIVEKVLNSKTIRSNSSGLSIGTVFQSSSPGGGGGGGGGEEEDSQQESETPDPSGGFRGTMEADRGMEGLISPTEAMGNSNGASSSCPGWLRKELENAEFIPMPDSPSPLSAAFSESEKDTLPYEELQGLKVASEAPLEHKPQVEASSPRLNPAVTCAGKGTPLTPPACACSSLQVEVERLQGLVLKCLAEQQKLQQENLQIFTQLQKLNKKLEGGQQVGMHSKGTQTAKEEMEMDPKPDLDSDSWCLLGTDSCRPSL

[11] = target: T4, Serine/threonine-protein kinase Nek9 (Homo sapiens); settings: at 1 µM
[12] = target: Serine/threonine-protein kinase PLK1 (Homo sapiens) (UniProt P53350); settings: at 0.1 µM
Sequence of Serine/threonine-protein kinase PLK1 (Homo sapiens) (P53350 whole entry): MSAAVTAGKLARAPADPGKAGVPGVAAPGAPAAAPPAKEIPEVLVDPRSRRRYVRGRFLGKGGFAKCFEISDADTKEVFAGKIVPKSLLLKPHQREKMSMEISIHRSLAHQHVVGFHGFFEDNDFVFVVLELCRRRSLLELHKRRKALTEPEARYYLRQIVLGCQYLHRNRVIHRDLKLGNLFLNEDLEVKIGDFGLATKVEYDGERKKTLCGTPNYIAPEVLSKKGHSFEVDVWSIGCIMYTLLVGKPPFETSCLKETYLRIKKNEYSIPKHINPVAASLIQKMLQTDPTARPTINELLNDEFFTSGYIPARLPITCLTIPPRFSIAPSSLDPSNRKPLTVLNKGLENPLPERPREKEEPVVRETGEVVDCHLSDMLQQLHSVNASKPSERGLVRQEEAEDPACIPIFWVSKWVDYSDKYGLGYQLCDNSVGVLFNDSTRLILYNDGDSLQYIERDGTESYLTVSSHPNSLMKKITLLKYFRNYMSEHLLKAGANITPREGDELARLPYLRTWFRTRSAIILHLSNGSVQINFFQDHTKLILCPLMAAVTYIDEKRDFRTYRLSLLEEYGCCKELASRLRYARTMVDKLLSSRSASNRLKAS

[13] = target: Serine/threonine-protein kinase PLK1 (Homo sapiens) (UniProt P53350); settings: at 1 µM
[14] = target: T5, Dual specificity protein kinase TTK (Homo sapiens) (UniProt P33981); settings: at 0.1 µM
T5 sequence (whole entry): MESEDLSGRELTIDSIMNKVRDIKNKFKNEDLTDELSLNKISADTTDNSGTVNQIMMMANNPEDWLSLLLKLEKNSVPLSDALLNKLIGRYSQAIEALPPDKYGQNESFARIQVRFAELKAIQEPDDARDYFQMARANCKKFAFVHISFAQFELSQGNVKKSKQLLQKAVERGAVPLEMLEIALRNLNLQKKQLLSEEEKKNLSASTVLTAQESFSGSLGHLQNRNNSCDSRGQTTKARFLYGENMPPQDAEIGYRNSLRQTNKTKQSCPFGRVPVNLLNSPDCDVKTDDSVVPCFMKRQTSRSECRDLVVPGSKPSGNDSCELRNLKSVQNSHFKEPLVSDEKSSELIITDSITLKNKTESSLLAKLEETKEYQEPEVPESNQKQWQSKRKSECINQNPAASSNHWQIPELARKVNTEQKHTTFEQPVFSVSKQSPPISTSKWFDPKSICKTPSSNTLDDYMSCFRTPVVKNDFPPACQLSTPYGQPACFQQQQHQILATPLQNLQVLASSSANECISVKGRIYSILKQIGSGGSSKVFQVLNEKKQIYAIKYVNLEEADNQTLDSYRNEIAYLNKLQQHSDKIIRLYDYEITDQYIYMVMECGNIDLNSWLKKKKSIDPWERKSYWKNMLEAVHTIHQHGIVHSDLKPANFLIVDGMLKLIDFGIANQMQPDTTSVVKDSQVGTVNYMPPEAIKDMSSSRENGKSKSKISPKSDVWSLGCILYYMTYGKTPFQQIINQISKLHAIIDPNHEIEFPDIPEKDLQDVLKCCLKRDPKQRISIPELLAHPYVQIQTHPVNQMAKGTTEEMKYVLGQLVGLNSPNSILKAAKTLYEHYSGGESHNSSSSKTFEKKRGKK

[15] = tested on: T6, Receptor-type tyrosine-protein kinase FLT3 (Homo sapiens), P36888 [D835Y]; settings: at 1 µM
T6 sequence (whole entry): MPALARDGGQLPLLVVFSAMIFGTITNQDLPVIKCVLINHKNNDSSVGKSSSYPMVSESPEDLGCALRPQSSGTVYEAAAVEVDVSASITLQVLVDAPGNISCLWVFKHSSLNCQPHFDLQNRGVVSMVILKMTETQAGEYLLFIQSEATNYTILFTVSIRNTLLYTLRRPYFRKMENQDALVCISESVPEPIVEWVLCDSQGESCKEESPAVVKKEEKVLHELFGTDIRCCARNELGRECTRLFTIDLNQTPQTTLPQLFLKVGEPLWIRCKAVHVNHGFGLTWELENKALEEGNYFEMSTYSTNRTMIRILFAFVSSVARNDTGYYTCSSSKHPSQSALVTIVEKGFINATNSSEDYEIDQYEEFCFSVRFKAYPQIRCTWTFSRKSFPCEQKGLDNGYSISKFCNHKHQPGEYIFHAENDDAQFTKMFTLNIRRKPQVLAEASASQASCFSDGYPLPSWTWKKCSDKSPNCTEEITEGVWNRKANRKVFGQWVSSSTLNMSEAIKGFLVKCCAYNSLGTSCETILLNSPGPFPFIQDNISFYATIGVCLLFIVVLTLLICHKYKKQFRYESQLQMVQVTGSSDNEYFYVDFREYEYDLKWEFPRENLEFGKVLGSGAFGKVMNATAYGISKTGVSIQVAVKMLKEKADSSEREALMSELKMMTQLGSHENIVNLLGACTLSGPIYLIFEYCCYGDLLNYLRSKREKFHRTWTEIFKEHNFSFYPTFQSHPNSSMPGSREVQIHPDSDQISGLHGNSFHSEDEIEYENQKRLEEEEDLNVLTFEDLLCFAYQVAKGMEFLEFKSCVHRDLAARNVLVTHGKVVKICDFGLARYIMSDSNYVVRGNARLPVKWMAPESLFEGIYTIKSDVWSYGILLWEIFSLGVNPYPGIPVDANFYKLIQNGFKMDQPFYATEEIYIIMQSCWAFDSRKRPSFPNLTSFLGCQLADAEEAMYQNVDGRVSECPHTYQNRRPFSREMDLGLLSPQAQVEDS

[16] = target: Vascular endothelial growth factor receptor 3 (Homo sapiens) (UniProt P35916); settings: at 0.1 µM
Sequence of Vascular endothelial growth factor receptor 3 (Homo sapiens) (P35916 whole entry): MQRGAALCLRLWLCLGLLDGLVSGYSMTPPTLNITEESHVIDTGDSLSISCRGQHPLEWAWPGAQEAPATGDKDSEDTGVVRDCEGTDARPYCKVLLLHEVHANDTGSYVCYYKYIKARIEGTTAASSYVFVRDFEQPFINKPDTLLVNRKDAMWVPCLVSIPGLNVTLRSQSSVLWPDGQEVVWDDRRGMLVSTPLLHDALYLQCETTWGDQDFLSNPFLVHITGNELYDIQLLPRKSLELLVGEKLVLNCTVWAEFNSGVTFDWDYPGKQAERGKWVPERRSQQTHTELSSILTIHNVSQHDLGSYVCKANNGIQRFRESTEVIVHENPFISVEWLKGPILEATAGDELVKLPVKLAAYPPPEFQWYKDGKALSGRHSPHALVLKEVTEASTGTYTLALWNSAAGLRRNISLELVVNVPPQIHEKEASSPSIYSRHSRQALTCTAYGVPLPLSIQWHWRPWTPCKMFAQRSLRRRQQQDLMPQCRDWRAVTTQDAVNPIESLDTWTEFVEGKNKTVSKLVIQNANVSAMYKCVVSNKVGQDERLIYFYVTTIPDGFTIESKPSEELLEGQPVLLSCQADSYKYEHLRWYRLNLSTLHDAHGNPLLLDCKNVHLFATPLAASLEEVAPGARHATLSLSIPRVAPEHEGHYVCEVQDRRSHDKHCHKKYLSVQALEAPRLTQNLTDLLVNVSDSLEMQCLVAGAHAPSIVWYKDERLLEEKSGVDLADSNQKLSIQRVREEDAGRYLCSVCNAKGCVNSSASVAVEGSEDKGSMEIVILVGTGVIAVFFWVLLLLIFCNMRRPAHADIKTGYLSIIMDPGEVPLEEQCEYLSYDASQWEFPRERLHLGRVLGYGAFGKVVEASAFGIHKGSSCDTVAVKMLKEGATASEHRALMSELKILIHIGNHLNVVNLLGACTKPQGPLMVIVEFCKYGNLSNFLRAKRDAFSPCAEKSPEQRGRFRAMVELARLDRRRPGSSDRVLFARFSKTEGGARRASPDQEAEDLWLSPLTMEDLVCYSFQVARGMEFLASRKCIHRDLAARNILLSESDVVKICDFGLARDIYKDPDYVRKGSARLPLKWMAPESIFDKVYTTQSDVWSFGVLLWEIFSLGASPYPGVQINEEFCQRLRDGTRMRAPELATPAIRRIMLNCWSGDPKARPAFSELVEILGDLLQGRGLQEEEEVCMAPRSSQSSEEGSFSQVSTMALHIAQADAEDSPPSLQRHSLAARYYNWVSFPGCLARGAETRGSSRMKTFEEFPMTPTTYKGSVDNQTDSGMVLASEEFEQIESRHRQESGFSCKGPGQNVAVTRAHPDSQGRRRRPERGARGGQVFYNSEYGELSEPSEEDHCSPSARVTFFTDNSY

[17] = target: Vascular endothelial growth factor receptor 3 (Homo sapiens) (UniProt P35916); settings: at 1 µM
[18] = target: Macrophage colony-stimulating factor 1 receptor (Homo sapiens) (UniProt P07333); settings: at 0.1 µM
Sequence of Macrophage colony-stimulating factor 1 receptor (Homo sapiens) (P07333 whole entry): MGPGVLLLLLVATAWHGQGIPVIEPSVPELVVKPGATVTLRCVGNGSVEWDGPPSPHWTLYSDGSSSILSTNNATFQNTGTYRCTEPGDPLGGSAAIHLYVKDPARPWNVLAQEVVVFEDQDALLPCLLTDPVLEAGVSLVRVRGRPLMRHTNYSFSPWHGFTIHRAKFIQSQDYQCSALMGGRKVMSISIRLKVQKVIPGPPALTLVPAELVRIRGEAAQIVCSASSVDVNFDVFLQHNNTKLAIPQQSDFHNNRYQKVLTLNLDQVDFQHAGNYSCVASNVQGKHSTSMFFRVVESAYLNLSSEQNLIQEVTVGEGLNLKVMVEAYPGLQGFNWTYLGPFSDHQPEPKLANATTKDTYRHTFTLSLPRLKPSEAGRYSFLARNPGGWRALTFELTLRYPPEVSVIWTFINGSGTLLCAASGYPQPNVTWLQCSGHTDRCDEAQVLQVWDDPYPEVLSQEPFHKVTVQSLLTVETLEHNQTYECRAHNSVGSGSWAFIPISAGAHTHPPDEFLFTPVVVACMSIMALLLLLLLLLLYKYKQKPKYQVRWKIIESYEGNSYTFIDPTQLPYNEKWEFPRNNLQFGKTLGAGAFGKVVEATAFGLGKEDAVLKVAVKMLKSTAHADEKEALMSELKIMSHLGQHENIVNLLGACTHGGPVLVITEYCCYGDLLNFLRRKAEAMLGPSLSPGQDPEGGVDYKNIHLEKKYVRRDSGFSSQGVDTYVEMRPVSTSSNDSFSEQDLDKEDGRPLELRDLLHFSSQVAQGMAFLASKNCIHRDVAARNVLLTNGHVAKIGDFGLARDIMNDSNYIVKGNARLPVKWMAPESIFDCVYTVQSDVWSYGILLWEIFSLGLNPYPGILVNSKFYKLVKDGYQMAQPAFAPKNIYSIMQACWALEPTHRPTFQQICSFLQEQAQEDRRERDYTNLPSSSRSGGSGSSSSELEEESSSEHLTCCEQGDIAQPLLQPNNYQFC

[19] = target: Macrophage colony-stimulating factor 1 receptor (Homo sapiens) (UniProt P07333); settings: at 1 µM
[20] = target: Tyrosine-protein kinase Fyn (Homo sapiens) (UniProt P06241); settings: at 0.1 µM
Sequence of Tyrosine-protein kinase Fyn (Homo sapiens) (P06241 2-537 limits assumed): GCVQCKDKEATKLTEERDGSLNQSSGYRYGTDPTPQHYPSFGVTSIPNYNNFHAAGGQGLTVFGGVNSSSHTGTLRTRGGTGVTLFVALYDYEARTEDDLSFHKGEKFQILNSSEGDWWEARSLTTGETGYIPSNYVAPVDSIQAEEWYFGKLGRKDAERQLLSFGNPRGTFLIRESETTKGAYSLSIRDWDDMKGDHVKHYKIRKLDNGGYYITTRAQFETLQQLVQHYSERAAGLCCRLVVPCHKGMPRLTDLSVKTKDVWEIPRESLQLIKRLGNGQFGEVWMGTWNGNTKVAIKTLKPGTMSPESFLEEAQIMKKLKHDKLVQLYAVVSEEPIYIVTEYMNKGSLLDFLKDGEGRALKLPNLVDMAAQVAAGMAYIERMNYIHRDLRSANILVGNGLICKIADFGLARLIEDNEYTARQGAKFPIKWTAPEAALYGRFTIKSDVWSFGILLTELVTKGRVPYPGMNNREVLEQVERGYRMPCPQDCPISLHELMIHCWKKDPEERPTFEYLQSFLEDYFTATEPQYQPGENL

**Q.** CCOc1nccc2c1nc(-c1nonc1N)n2CC was tested. Which inhibition [1] did it give?
**A.** 6.4%

**Q.** What about the inhibition [2] of the same compound?
**A.** 5.3%

**Q.** What about the inhibition [3] of the same compound?
**A.** 8.93%

**Q.** And the inhibition [4]?
**A.** 3.98%

**Q.** What about the inhibition [5] of the same compound?
**A.** 7.87%

**Q.** What about the inhibition [6] of the same compound?
**A.** 5.75%

**Q.** What about the inhibition [7] of the same compound?
**A.** 5.08%

**Q.** What about the inhibition [8] of the same compound?
**A.** 2.9%

**Q.** What about the inhibition [9] of the same compound?
**A.** 3.26%

**Q.** What about the inhibition [10] of the same compound?
**A.** 6.44%

**Q.** And the inhibition [11]?
**A.** 11.4%

**Q.** And the inhibition [12]?
**A.** 5.12%

**Q.** What about the inhibition [13] of the same compound?
**A.** 5.25%

**Q.** What about the inhibition [14] of the same compound?
**A.** 7.47%

**Q.** And the inhibition [15]?
**A.** -1.34%

**Q.** And the inhibition [16]?
**A.** 12.8%

**Q.** What about the inhibition [17] of the same compound?
**A.** 19.3%

**Q.** And the inhibition [18]?
**A.** 0.65%

**Q.** What about the inhibition [19] of the same compound?
**A.** 2.68%

**Q.** What about the inhibition [20] of the same compound?
**A.** 0.3%
